Laboratory results from PubChem BioAssay (NCI).
The panel holds about 83,000 compounds, 20% with a hit somewhere; the sample as a whole holds those more often.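 Cells were grown in 96-well plates and exposed to the test compound at a single concentration for 48 hours; results are reported as percent growth, with values below 10 considered active.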 The source made the active and inactive calls.

Key:
Experiment in all cases: NCI-60 one-dose screen, 48 h (100 = growth as untreated, 0 = no growth, -100 = all killed)
Conditions in all cases: 10 µM unless noted
RPMI-8226 leukemia = tested on: RPMI-8226 leukemia
OVCAR-8 ovarian = tested on: OVCAR-8 ovarian
OVCAR-5 ovarian = tested on: OVCAR-5 ovarian
OVCAR-4 ovarian = tested on: OVCAR-4 ovarian
SK-OV-3 ovarian = tested on: SK-OV-3 ovarian
IGROV1 ovarian = tested on: IGROV1 ovarian
OVCAR-3 ovarian = tested on: OVCAR-3 ovarian
HS 578T breast = tested on: HS 578T breast
NCI/ADR-RES ovarian = tested on: NCI/ADR-RES ovarian
T-47D breast = tested on: T-47D breast
BT-549 breast = tested on: BT-549 breast
MDA-MB-435 melanoma = tested on: MDA-MB-435 melanoma
SW-620 colon = tested on: SW-620 colon
HCT-116 colon = tested on: HCT-116 colon
HCC-2998 colon = tested on: HCC-2998 colon
KM12 colon = tested on: KM12 colon
MCF7 breast = tested on: MCF7 breast

Measured: growth

C/C(=C\C(=O)c1ccc(Cl)cc1)c1ccc(Cl)cc1
inactive: RPMI-8226 leukemia 75% | OVCAR-8 ovarian 95.5% | OVCAR-5 ovarian 62.3% | OVCAR-4 ovarian 67.3% | SK-OV-3 ovarian 94.3% | IGROV1 ovarian 76.3% | OVCAR-3 ovarian 99.2% | HS 578T breast 96.6% | NCI/ADR-RES ovarian 103% | T-47D breast 85.8% | BT-549 breast 103% | MDA-MB-435 melanoma 102% | SW-620 colon 99.3% | HCT-116 colon 101% | HCC-2998 colon 82.2% | KM12 colon 26.2%

Cc1ccc2nc(NC(=O)CSc3nc(Cl)c(C#N)c(-c4ccccc4)n3)sc2c1
inactive: RPMI-8226 leukemia 96.9% | OVCAR-8 ovarian 98.3% | OVCAR-5 ovarian 104% | OVCAR-4 ovarian 105% | SK-OV-3 ovarian 95.7% | IGROV1 ovarian 93.3% | OVCAR-3 ovarian 107% | HS 578T breast 95.9% | NCI/ADR-RES ovarian 102% | T-47D breast 89.1% | BT-549 breast 103% | MDA-MB-435 melanoma 98.8% | SW-620 colon 103% | HCT-116 colon 102% | HCC-2998 colon 108% | KM12 colon 110%

Clc1ccc(C(/C=C/c2sc(Cl)nc2Cl)=N/Nc2cc(Cl)cc(Cl)c2)cc1
inactive: RPMI-8226 leukemia 98.1% | OVCAR-8 ovarian 104% | OVCAR-5 ovarian 104% | OVCAR-4 ovarian 100% | SK-OV-3 ovarian 98.9% | IGROV1 ovarian 89.7% | HS 578T breast 98.3% | NCI/ADR-RES ovarian 104% | T-47D breast 98.2% | BT-549 breast 115% | MDA-MB-435 melanoma 101% | SW-620 colon 106% | MCF7 breast 100% | HCT-116 colon 106% | HCC-2998 colon 112% | KM12 colon 105%

COc1nc2ccc(C)cc2cc1-c1nc2c(cnn2-c2ccc(Br)cc2)c(=O)[nH]1
active: OVCAR-3 ovarian -17% | MDA-MB-435 melanoma -27.1%
inactive: RPMI-8226 leukemia 33.2% | OVCAR-8 ovarian 40.7% | OVCAR-5 ovarian 73.2% | OVCAR-4 ovarian 58% | SK-OV-3 ovarian 43.3% | IGROV1 ovarian 38.4% | HS 578T breast 34.3% | NCI/ADR-RES ovarian 14.2% | T-47D breast 58.3% | BT-549 breast 91.2% | SW-620 colon 28.6% | HCT-116 colon 13.7% | HCC-2998 colon 88.4% | KM12 colon 25%

NC(=O)Nc1ccc2ncnc(Nc3ccc(Cl)cc3)c2c1
inactive: RPMI-8226 leukemia 101% | OVCAR-8 ovarian 89.5% | OVCAR-5 ovarian 83.6% | OVCAR-4 ovarian 91.9% | SK-OV-3 ovarian 30.2% | IGROV1 ovarian 61% | OVCAR-3 ovarian 74.2% | HS 578T breast 87.8% | NCI/ADR-RES ovarian 88.7% | T-47D breast 61.6% | BT-549 breast 92.4% | MDA-MB-435 melanoma 97.8% | SW-620 colon 99.1% | HCT-116 colon 96.4% | HCC-2998 colon 97.9% | KM12 colon 98.5%

O=CN1N=C(c2ccc(Nc3ccnc4cc(Cl)ccc34)cc2)CC1c1ccccc1 (configuration not stated)
inactive: RPMI-8226 leukemia 17.2% | OVCAR-8 ovarian 51.8% | OVCAR-5 ovarian 84.1% | OVCAR-4 ovarian 39% | SK-OV-3 ovarian 41.3% | IGROV1 ovarian 50.2% | HS 578T breast 47.5% | T-47D breast 31.7% | BT-549 breast 39.1% | SW-620 colon 31.8% | MCF7 breast 18.2% | HCT-116 colon 24% | HCC-2998 colon 36.2% | KM12 colon 35.9%
active: NCI/ADR-RES ovarian 7.22% | MDA-MB-435 melanoma 8.64%

COc1cc(CNS(=O)(=O)c2ccc(C)cc2)ccc1OCc1cn(-c2ccccc2)nn1
inactive: RPMI-8226 leukemia 67.9% | OVCAR-8 ovarian 93.2% | OVCAR-5 ovarian 97.9% | OVCAR-4 ovarian 56.8% | SK-OV-3 ovarian 97.6% | IGROV1 ovarian 83.7% | OVCAR-3 ovarian 85% | HS 578T breast 86.1% | NCI/ADR-RES ovarian 81.3% | T-47D breast 66.5% | BT-549 breast 88.1% | MDA-MB-435 melanoma 99.9% | SW-620 colon 98.9% | HCT-116 colon 85.1% | HCC-2998 colon 117% | KM12 colon 99.4%

CCN1C(=O)N(CC)C2Nn3c(s/c(=C\c4ccc([N+](=O)[O-])cc4)c3=O)=NC21 (configuration not stated)
inactive: RPMI-8226 leukemia 51.8% | OVCAR-8 ovarian 66.7% | OVCAR-5 ovarian 82.5% | OVCAR-4 ovarian 14.2% | SK-OV-3 ovarian 105% | IGROV1 ovarian 17.3% | HS 578T breast 83.4% | NCI/ADR-RES ovarian 23.4% | T-47D breast 40.2% | BT-549 breast 95.2% | MDA-MB-435 melanoma 61.9% | SW-620 colon 60.2% | MCF7 breast 11% | HCT-116 colon 18.2% | HCC-2998 colon 101%

O=c1ccc(N=Nc2ccccc2)ccc1Cl
inactive: RPMI-8226 leukemia 25.1% | OVCAR-8 ovarian 38.9% | OVCAR-5 ovarian 120% | OVCAR-4 ovarian 84.6% | SK-OV-3 ovarian 93.8% | IGROV1 ovarian 80.7% | HS 578T breast 92.4% | T-47D breast 42.4% | BT-549 breast 135% | MDA-MB-435 melanoma 40.6% | MCF7 breast 17.6% | HCT-116 colon 13.7% | HCC-2998 colon 35% | KM12 colon 74.6%
active: NCI/ADR-RES ovarian -4.66% | SW-620 colon -3.18%

COc1c(C2CC(=O)Nc3c2c(C)nn3-c2nc3ccccc3[nH]2)cc2c(c1OC)OCO2 (configuration not stated)
active: MDA-MB-435 melanoma -32.7%
inactive: RPMI-8226 leukemia 53.6% | OVCAR-8 ovarian 52% | OVCAR-5 ovarian 105% | OVCAR-4 ovarian 83.2% | SK-OV-3 ovarian 42% | IGROV1 ovarian 48.8% | OVCAR-3 ovarian 36.1% | HS 578T breast 28.3% | NCI/ADR-RES ovarian 39.8% | T-47D breast 43.8% | BT-549 breast 47.8% | SW-620 colon 36.4% | MCF7 breast 24.1% | HCT-116 colon 28.5% | HCC-2998 colon 94.1% | KM12 colon 45.9%

Cc1cc2nc3ccc(N=Nc4ccc(N(C)C)cc4)cc3n(-c3ccccc3)c-2cc1=N
active: RPMI-8226 leukemia -63.5% | OVCAR-8 ovarian -22% | OVCAR-5 ovarian -78.5% | OVCAR-4 ovarian -93.2% | SK-OV-3 ovarian -78% | IGROV1 ovarian -88.8% | OVCAR-3 ovarian -85% | HS 578T breast -25.3% | NCI/ADR-RES ovarian 4.97% | T-47D breast -57.2% | MDA-MB-435 melanoma -97.5% | SW-620 colon -88.9% | MCF7 breast -65.1% | HCT-116 colon -60.2% | HCC-2998 colon -81.8% | KM12 colon -91.2%

CCOC(=O)Cn1c(C)c(/C=N/NC(=O)c2cc3c(ccc4ccccc43)o2)c2ccccc21
active: SK-OV-3 ovarian 6.12% | OVCAR-3 ovarian 0.688% | NCI/ADR-RES ovarian 8.7% | MDA-MB-435 melanoma -11.4% | HCT-116 colon 8.16%
inactive: RPMI-8226 leukemia 10.6% | OVCAR-8 ovarian 15.5% | OVCAR-5 ovarian 40% | OVCAR-4 ovarian 51% | IGROV1 ovarian 26.3% | HS 578T breast 34.7% | T-47D breast 58.7% | BT-549 breast 35.3% | SW-620 colon 30.4% | HCC-2998 colon 31.3% | KM12 colon 15.6%

CN(C)CC#Cc1ccc2ncc(C#N)c(Nc3ccc(F)c(Cl)c3)c2c1
inactive: RPMI-8226 leukemia 50.3% | OVCAR-8 ovarian 45.2% | OVCAR-5 ovarian 54.8% | OVCAR-4 ovarian 38.1% | SK-OV-3 ovarian 17.4% | OVCAR-3 ovarian 54.9% | HS 578T breast 52.1% | NCI/ADR-RES ovarian 42.9% | T-47D breast 44% | MDA-MB-435 melanoma 65.3% | SW-620 colon 57.3% | MCF7 breast 79.4% | HCT-116 colon 40.7% | HCC-2998 colon 60.3% | KM12 colon 79.7%
active: IGROV1 ovarian 3.51%

C[C@H](C(=O)Nc1ccc(S(N)(=O)=O)cc1)S(=O)(=O)c1ccccc1
inactive: RPMI-8226 leukemia 110% | OVCAR-8 ovarian 99.1% | OVCAR-5 ovarian 111% | OVCAR-4 ovarian 105% | SK-OV-3 ovarian 106% | IGROV1 ovarian 98.9% | OVCAR-3 ovarian 117% | HS 578T breast 101% | NCI/ADR-RES ovarian 99.3% | T-47D breast 93.2% | BT-549 breast 96.8% | MDA-MB-435 melanoma 102% | SW-620 colon 110% | HCT-116 colon 92.1% | HCC-2998 colon 111% | KM12 colon 104%

COc1ccc(C(=O)C(C)C)c2ccccc12
inactive: RPMI-8226 leukemia 82.5% | OVCAR-8 ovarian 126% | OVCAR-5 ovarian 98% | OVCAR-4 ovarian 108% | SK-OV-3 ovarian 107% | IGROV1 ovarian 128% | OVCAR-3 ovarian 120% | HS 578T breast 90.8% | NCI/ADR-RES ovarian 107% | T-47D breast 92.2% | BT-549 breast 113% | MDA-MB-435 melanoma 97.9% | SW-620 colon 95.2% | HCT-116 colon 101% | HCC-2998 colon 107% | KM12 colon 101%

Cc1cc2nc3cc(C)c(N)cc3[n+](-c3ccccc3)c2cc1N
inactive: RPMI-8226 leukemia 41.4% | OVCAR-8 ovarian 40.7% | OVCAR-5 ovarian 103% | OVCAR-4 ovarian 36.4% | SK-OV-3 ovarian 91.3% | IGROV1 ovarian 79.4% | HS 578T breast 59.2% | NCI/ADR-RES ovarian 101% | T-47D breast 14% | BT-549 breast 18.5% | MDA-MB-435 melanoma 67.2% | SW-620 colon 72.9% | MCF7 breast 32.7% | HCT-116 colon 33.1% | HCC-2998 colon 56.6% | KM12 colon 28%

COc1cc(C(=O)/C=C/c2sc(Cl)nc2Cl)cc(OC)c1OC
active: RPMI-8226 leukemia -38% | OVCAR-3 ovarian -95.5% | SW-620 colon -61% | MCF7 breast -68.1% | HCT-116 colon -54.3% | HCC-2998 colon -58.3%
inactive: OVCAR-8 ovarian 33.6% | OVCAR-5 ovarian 77.1% | OVCAR-4 ovarian 57.2% | SK-OV-3 ovarian 97.7% | IGROV1 ovarian 25.5% | HS 578T breast 71.3% | NCI/ADR-RES ovarian 76.3% | T-47D breast 28.2% | MDA-MB-435 melanoma 98.5% | KM12 colon 28.4%
